Screening results: PubChem, National Center for Advancing Translational Sciences (NCATS)
The list is not random: actives were taken first. Their share in the collection is about 2.4%.
Cruzain inh noDet: qHTS Assay for Promiscuous and Specific Inhibitors of Cruzain (without detergent). purified cruzain, Z-FR-AMC fluorescence, no detergent. Potency, µM, for the others: max response, negative = inhibition, hits mostly inhibitors. actives 2.3% (n = 200,000);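 also: plate controls were enzyme without inhibitor for no effect and buffer without enzyme for full effect; nearly all actives have a fitted effect of over 40% in size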
Target sequence (P25779 123-467 limits assumed): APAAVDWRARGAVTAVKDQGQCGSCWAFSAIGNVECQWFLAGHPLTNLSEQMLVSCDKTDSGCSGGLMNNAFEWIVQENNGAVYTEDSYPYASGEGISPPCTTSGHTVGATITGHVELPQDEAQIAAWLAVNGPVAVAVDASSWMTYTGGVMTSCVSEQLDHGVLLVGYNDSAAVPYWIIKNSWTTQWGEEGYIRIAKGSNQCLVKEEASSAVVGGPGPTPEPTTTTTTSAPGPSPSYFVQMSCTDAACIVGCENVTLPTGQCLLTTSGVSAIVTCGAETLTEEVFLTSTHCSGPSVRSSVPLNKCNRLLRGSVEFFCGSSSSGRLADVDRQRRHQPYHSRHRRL
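Detergent-free condition (0.00005% Triton X-100) in acetate buffer pH 5.5 with DTT. 1.5 nM enzyme and compound were pre-mixed 15 min, then 2 uM Z-FR-AMC substrate added; reaction progress from fluorescence change between first and third reads (60 s).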
Cruzain Triton: qHTS Assay for Promiscuous and Specific Inhibitors of Cruzain (with detergent). Potency, µM, inactives show max response, negative = inhibition, actives largely listed as inhibitors. actives 0.43% (n = 200,000). purified cruzain, Z-FR-AMC fluorescence, 0.01% Triton. Cruzipain (Trypanosoma cruzi), P25779;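 also: plate controls were neutral wells for no effect and buffer without enzyme for full effect; nearly all actives have a fitted effect of over 40% in size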
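Sodium acetate buffer (100 mM, pH 5.5) containing 5 mM DTT and 0.01% Triton X-100 hosted 1.5 nM cruzain and test compound for 15 min at room temperature. Cleavage of 2 uM Z-FR-AMC was then tracked by fluorescence.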
Papain inh: qHTS Assay for Inhibitors of Papain: Counterscreen for Cruzain Assay; purified papain, Z-FR-AMC fluorescence cleavage; shares compounds with Cruzain Triton; Potency, µM, without a hit: max response, negative = inhibition, hits mostly inhibitors; AID 2161, 2009; actives 41% (n = 410);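 also: 0% = no-compound wells and -100% = no-enzyme wells; nearly all actives have a fitted effect of over 35% in size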
Target sequence (P00784 whole entry, looked up): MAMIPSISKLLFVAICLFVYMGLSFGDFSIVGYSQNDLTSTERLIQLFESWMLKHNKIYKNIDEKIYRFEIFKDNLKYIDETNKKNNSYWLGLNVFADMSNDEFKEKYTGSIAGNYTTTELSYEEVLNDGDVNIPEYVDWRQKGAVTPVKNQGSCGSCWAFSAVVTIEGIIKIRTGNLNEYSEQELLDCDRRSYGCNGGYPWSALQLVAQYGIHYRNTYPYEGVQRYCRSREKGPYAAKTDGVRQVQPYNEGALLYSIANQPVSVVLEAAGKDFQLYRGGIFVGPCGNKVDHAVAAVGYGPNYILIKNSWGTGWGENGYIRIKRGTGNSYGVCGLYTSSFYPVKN
* hit, by the source's call; ? = inconclusive; nt = no result given. Calls follow the shape of the dose curve; as a rule, active = well fitted curve in the direction sought with a large enough effect; inconclusive = small, poorly fitted or top-dose-only effect, or another doubt; inactive = no such curve, though single readings can be large; an effect the other way counts as inactive or inconclusive. Potency is read from the fitted curve at half-maximal effect.

SMILES	Cruzain inh noDet	Cruzain Triton	Papain inh
COCc1nc2ccccc2n1CCOc1cccc(C)c1	-2%	1%	nt
Cc1ccc(OCCCn2c(CCCNC(=O)C3CCCCC3)nc3ccccc32)cc1	nt	nt	9%
Cc1ccc(-c2nnc(SCC(=O)Nc3sc(C)c(C)c3C#N)n2C)cc1	?	1%	nt
COc1ccc2c(c1)c1c(c(=O)n(-c3cccc(C)c3)c(=O)n1CC(=O)NCCC1=CCCCC1)n2C	-1%	-2%	nt
Cc1ccccc1OCCn1cc(/C=C(\C#N)C(=O)NCc2ccco2)c2ccccc21	-15%	1%	nt
CC(=O)Nc1ccc(/C=C/C(=O)c2ccc(-n3nncc3-c3ccccc3)cc2)cc1	nt	nt	-6%
Cc1ccccc1C(=O)N1CCC(N2CCN(Cc3ccc(F)cc3)C(=O)C2=O)CC1	-9%	0%	nt
O=c1c2ccccc2nc(SCc2ccc([N+](=O)[O-])cc2)n1CCCO	?	-10%	nt
O=c1cc(-c2ccccc2F)nc(-c2ccccc2F)o1	7.9µM*	4.5µM*	8%
O=C(O)c1cc(N/N=C/c2ccc3c(c2)OCCO3)ccc1Cl	-1%	-8%	nt
CCOc1ccc(-c2nc(SCC(=O)NCCOC)c(-c3ccc(OC)c(OC)c3)[nH]2)cc1	?	-14%	nt
CSCCC(NC=O)C(=O)NC(CC(C)C)C(=O)NC(Cc1ccccc1)C(=O)O (configuration not stated)	5%	5%	nt
Cc1cccc(C)c1NC1=NC2(CCCCC2)N=C(N)N1	4%	2%	nt
CNc1oc(Cc2ccccc2)nc1S(=O)(=O)c1ccc(Cl)cc1	10µM*	10µM*	-12%
Cc1ccc(-c2c3c(nc4sc(C(N)=O)c(N)c24)CCC3)cc1	-3%	-10%	nt
CCc1ccc(C(=O)COC(=O)CNC(=O)C2CCCCC2)cc1	nt	nt	-21%
CCOC(=O)c1c(Nc2ccccc2)sc(/C=C2\C=Nc3ccccc32)c1O	-27%	5%	nt
N#Cc1ccc(NC(=O)COC(=O)CNC(=O)C2CCCCC2)cc1	4µM*	4µM*	-17%
Cc1cc(C)n(C(C)CC(=O)Nc2ccc(C)c(N(C)C)c2)n1 (configuration not stated)	8%	-1%	nt
Cc1ccc(Cl)cc1N1CCN(Cc2nnc(-c3ccc4c(c3)OCO4)o2)CC1	6%	-6%	nt
CN(CCNC(=O)c1cc2c(=O)n(C)c3ccccc3c2n1C)Cc1ccccc1	?	14µM*	-18%
O=C(COC(=O)CNC(=O)C1CCCCC1)NC1CCCC1	nt	nt	32µM*
CCOc1ccc(NC(=O)CSc2oc(-c3ccco3)nc2S(=O)(=O)c2ccccc2)cc1	12%	-6%	nt
CCc1ccccc1NC(=O)C1CCCN(c2ncnc3onc(C)c23)C1 (configuration not stated)	-7%	-1%	nt
O=C(N/N=C/c1cn(CCOc2ccccc2)c2ccccc12)c1ccncc1	?	-10%	nt
SMILES	Cruzain inh noDet	Cruzain Triton	Papain inh
COc1ccc(NC(=O)Cn2c(=O)n(Cc3nc(-c4ccccc4)no3)c(=O)c3cc4c(cc32)OCO4)c(OC)c1	16%	-2%	nt
CC1CC(C)CN(C(=O)COC(=O)CCc2nc3ccccc3c(=O)[nH]2)C1 (configuration not stated)	0%	0%	nt
CCS(=O)(=O)c1nc(S(=O)(=O)c2ccc(C)cc2)c(NCc2ccccc2Cl)s1	?	-5%	nt
O=C(NCCCc1nc2ccccc2n1CCCOc1ccccc1)C1CCCCC1	nt	nt	10%
Cc1ccc(OCC(=O)Nc2ccc(O)c(C(=O)O)c2)cc1C	-8%	1%	nt
Cc1oc(-c2ccccc2Cl)nc1CSc1nncn2c1cc1occc12	-1%	-1%	nt
COC(=O)c1sccc1NC(=S)N1CCCCC1	-2%	-1%	nt
COc1ccc(/C=C/C(=O)Nc2ccc(-n3nncc3-c3ccccc3)cc2)cc1OC	16µM*	3.2µM*	-14%
O=C(O)COCCN1CCN([C@@H](c2ccccc2)c2ccc(Cl)cc2)CC1	1%	4%	nt
N#Cc1c(NC(=O)CSc2ncnc3c2cnn3-c2ccccc2Cl)sc2c1CCCC2	3.2µM*	3%	10%
COc1ccc(Nc2oc(/C=C/c3ccccc3OC)nc2C#N)cc1	?	-1%	nt
Cn1c(=O)n(C)c2cc(N3CCOCC3)c(NC(=O)c3ccccc3Br)cc21	2%	-5%	nt
Cn1c2ccccc2c2c(C(=O)N3CCN(c4cccc(Cl)c4)CC3)cn(C3CCCCC3)c(=O)c21	-7%	-3%	nt
CCOC(=O)c1c(C)oc2ncnc(Nc3ccc(OCC)cc3)c12	-14%	-1%	nt
Cc1cccc(S(=O)(=O)c2c(N)n(/N=C/c3ccco3)c3nc4ccccc4nc23)c1	-22%	-5%	nt
CCN(CC)CCn1c(-c2ccccc2)nc2c(NC3CCCCC3)nc(C)nc21	-10%	0%	nt
C#CCOCCOCCOCCNc1nc(N2CCN(C(=O)[C@H](C)n3cc(CCCN=C(N)N)nn3)CC2)nc(N2CCN(C(=O)[C@H](CCCCN)n3cc(CCCC)nn3)CC2)n1	0%	-15%	nt
COc1cccc(CNC(=O)c2ccc3c(c2)N(Cc2ccc(F)cc2Cl)C(=O)c2ccccc2S3)c1	13µM*	1%	7%
CCC(C(=O)Nc1cccc(C#N)c1)n1c(=O)c(-c2ccccc2NC(C)=O)nc2ccccc21 (configuration not stated)	-11%	-3%	nt
COCCCNC(=O)CSC1=Nc2ccccc2C2=NC(CCC(=O)NCc3ccccc3OC)C(=O)N12 (configuration not stated)	-5%	-1%	nt
COc1cc(Nc2nc(SCc3ccc(Cl)cc3)nc3ccccc23)cc(OC)c1	?	4%	nt
CCC1Sc2ccccc2N(CC(=O)NCc2ccc(C)cc2)C1=O (configuration not stated)	3%	1%	nt
COc1ccc(-c2nn3c(-c4cc(C)[nH]n4)nnc3s2)cc1	nt	nt	7%
Cc1cccn2c(=O)c3cc(C(=O)NCCc4ccccc4)c(=N)n(CCCn4ccnc4)c3nc12	?	0%	nt
CCCCOc1cccc(C(=O)N(Cc2ccc(Br)o2)C2CCS(=O)(=O)C2)c1 (configuration not stated)	?	-12%	nt
SMILES	Cruzain inh noDet	Cruzain Triton	Papain inh
O=C1N=C(N2CCN(c3ccccc3)CC2)S/C1=C/c1cccs1	-23%	-16%	nt
O=[N+]([O-])c1cc(S(=O)(=O)Nc2ccccc2)ccc1-n1nnc2ccccc21	?	11µM*	-5%
COc1ccc(NC(=O)c2ccc3c(c2)c(C)c(C)n3Cc2ccc(F)cc2)cc1	?	1%	nt
COc1ccc(-c2cc(C#N)nc(N3CCN(C)CC3)n2)cc1	16µM*	25µM*	-18%
COc1ccccc1/C=C/c1nc(C#N)c(NCC(C)C)o1	27%	7%	nt
CCn1c2ccccc2c2cc(NC(=O)c3cc(OC)cc(OC)c3)ccc21	?	-6%	nt
COc1ccccc1OCCCSc1nc(-c2ccc(C(C)(C)C)cc2)nc2cc(=O)[nH]n12	-19%	-21%	nt
Cc1cc(C)c(OCC(=O)N(Cc2ccco2)Cc2ccco2)c(C)c1	-9%	-6%	nt
CCOc1ccc(CN2C(=O)c3ccccc3Sc3ccc(C(=O)NCc4ccc(C)cc4)cc32)cc1	10µM*	-1%	8%
O=C(NCCCc1nc2ccccc2n1CCCCOc1ccccc1)C1CCCCC1	nt	nt	5%
CC(=O)OCc1cnc(C)c2oc(=O)c(C(=O)Nc3ccc(F)cc3C)cc12	6%	0%	nt
CCC(=O)Nc1nc(C)c(-c2csc(Nc3ccc(S(=O)(=O)Nc4cc(C)on4)cc3)n2)s1	-18%	-1%	nt
Cc1cc(=O)[nH]c2nnc(SCCC(C)C)n12	8%	-1%	nt
N#Cc1nc(N(c2ccccc2)c2ccccc2)nc(-n2cccc2)n1	nt	nt	10µM*
O=C(NCC(c1ccccc1)c1ccccc1)c1nn(-c2ccccc2Cl)nc1CO	22%	-4%	nt
CC(=O)OC1(C(F)(F)F)Oc2ccccc2NC1=O (configuration not stated)	1.3µM*	0.89µM*	7.9µM*
COC(=O)c1c(NC(=O)CCCOc2ccc(C(C)(C)C)cc2)sc2c1C(C(=O)OC)CC2 (configuration not stated)	?	-15%	nt
